The record followed here is the supplement of paper PMC8047044.

The subject of assay [1] is Neuro-2a. Put plainly: neurite formation score, plate-normalized to DMSO control mean 5.04 (score (0-8 scale)); higher = more or longer neurites. To be noted: 1 µM. Here is the method: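 Neuro-2a mouse neuroblastoma cells in PLL-coated 96-well plates were pre-treated for 1 h in DMEM(+) with each kinase inhibitor at 1 µM, then switched to serum-free DMEM(-) with inhibitor to induce neurite outgrowth and fixed about 2-3 h later. Three blinded observers scored neurite formation from 0 (no neurites) to 8 (long neurites on almost all cells).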

Assay [2] has as its system Neuro-2a. Described as above. To be noted: 0.1 µM. The protocol: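 Neuro-2a mouse neuroblastoma cells in PLL-coated 96-well plates were pre-treated for 1 h in DMEM(+) with each kinase inhibitor at 0.1 µM, then switched to serum-free DMEM(-) with inhibitor to induce neurite outgrowth and fixed about 2-3 h later. Three blinded observers scored neurite formation from 0 (no neurites) to 8 (long neurites on almost all cells).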

Several values for one entry are separate records, joined by “and”; a condition that tells them apart may be missing. Equal values may be shown once. Where a name gives a salt, the structure may show the parent alone. ± gives the standard deviation of the averaged measurements.

Regarding `CCCCCCCCCCCCc1ccc(S(=O)(=O)Nc2nncs2)cc1`, the figures for the neurite formation score in the assay with Neuro-2a [1] and in the assay on Neuro-2a [2] were 4.24 and 5.54, respectively.
With `CC(C)n1nc(-c2cc3cc(O)ccc3[nH]2)c2c(N)ncnc21`, the neurite formation score was 3.47 with Neuro-2a [1] and 4.76 in the assay with Neuro-2a [2].
On the same counts, the results for `CN(C)C/C=C/C(=O)Nc1cc2c(Nc3ccc(F)c(Cl)c3)ncnc2cc1O[C@H]1CCOC1` [Afatinib dimaleate] are 4.91 and 4.38.
Taken in the same sequence, the figures for `Cc1ccc(NC(=O)c2cccc(C(C)(C)C#N)c2)cc1Nc1ccc2ncn(C)c(=O)c2c1` were 5.24 and 4.88.
On the same counts, the results for `CC(C)CC(=O)Nc1n[nH]c2c1CN(C(=O)C1CCN(C)CC1)C2(C)C` are 4.57 and 4.54.
Regarding `CCN(CCO)CCCOc1ccc2c(Nc3cc(CC(=O)Nc4cccc(F)c4)[nH]n3)ncnc2c1` [Barasertib (AZD1152-HQPA)], the figures for the neurite formation score in the assay with Neuro-2a [1] and with Neuro-2a [2] were 4.69 and 4.58, respectively.
On to `O=C(Nc1nc2cccc(-c3ccc(CN4CCS(=O)(=O)CC4)cc3)n2n1)C1CC1`, for which the neurite formation score in the assay with Neuro-2a [1] worked out at 4.88 ± 0.58; in the assay on Neuro-2a [2], 5 ± 0.35.
As to `C=CC(=O)Nc1cc(Nc2nccc(-c3cn(C)c4ccccc34)n2)c(OC)cc1N(C)CCN(C)C`, the neurite formation score with Neuro-2a [1] is 5.14; in the assay on Neuro-2a [2], 3.76.
On the same counts, the results for `O=c1cc(-c2cccc3c2Sc2ccccc2S3)oc(N2CCOCC2)c1` are 3.69 and 1.92.
Taken in the same sequence, the figures for `Nc1cccc(-c2cc3c(Oc4cccc(O)c4)ncnc3[nH]2)c1` were 1.88 and 3.75.
Taken in the same sequence, the figures for `CN1CCC(Nc2nc(Nc3ccc(Oc4ccccc4)cc3)c3c(=O)[nH]cc(Br)c3n2)CC1` were 3.29 and 4.25.
For `CC(C)(C)c1nc(-c2cccc(NS(=O)(=O)c3c(F)cccc3F)c2F)c(-c2ccnc(N)n2)s1`, the neurite formation score in the assay on Neuro-2a [1] was 5.02 and 5.29; in the assay on Neuro-2a [2], 5.25.
Take `CCN1CCN(c2ccc(Nc3cc(N(C)C(=O)Nc4c(Cl)c(OC)cc(OC)c4Cl)ncn3)cc2)CC1`: the values for the neurite formation score in the assay with Neuro-2a [1] and with Neuro-2a [2] were 3.8 and 4.09, respectively.
On the same counts, the results for `C[C@H](Nc1ncnc2nc[nH]c12)c1cc2cccc(Cl)c2c(=O)n1-c1ccccc1` are 2.91 and 5.04.
Taken in the same sequence, the figures for `O=c1c(O)c(-c2ccc(O)c(O)c2)oc2cc(O)cc(O)c12` [Quercetin] were 4.54 and 5.08.
On the same counts, the results for `Cn1c(Nc2ccc(C(F)(F)F)cc2)nc2cc(Oc3ccnc(-c4ncc(C(F)(F)F)[nH]4)c3)ccc21` are 4.24 and 4.88.
Regarding `COc1cc(F)c(F)c(Nc2ccc(I)cc2F)c1NS(=O)(=O)C1(C[C@H](O)CO)CC1` [Refametinib], the neurite formation score turned out to be 4.14 with Neuro-2a [1] and 3.42 in the assay on Neuro-2a [2].
As for `COc1cc(N2CCOCC2)ccc1Nc1ncc(F)c(Nc2ccccc2NS(C)(=O)=O)n1`, the neurite formation score was determined as 4.54 with Neuro-2a [1] and 4.75 with Neuro-2a [2].
Taken in the same sequence, the figures for `O=c1cc(N2CCOCC2)oc2c(-c3cccc4c3sc3ccccc34)cccc12` were 2.9 and 4.21.
Regarding `N#CC(=C(/N)Sc1ccccc1N)/C(C#N)=C(\N)Sc1ccccc1N`, the results for the neurite formation score in the assay on Neuro-2a [1] and in the assay on Neuro-2a [2] were 4.57 and 5.71, respectively.
On the same counts, the results for `CC(C)n1nc(-c2ccc3oc(N)nc3c2)c2c(N)ncnc21` are 3.96 and 5.25.
On the same counts, the results for `NC(=O)c1cnc(N[C@@H]2CCCC[C@@H]2N)nc1Nc1cccc(-n2nccn2)c1` are 4.36 and 4.92.
Take `C[C@H]1[C@H](C)CC[C@]2(C(=O)O)CC[C@]3(C)C(=CC[C@@H]4[C@@]5(C)C[C@@H](O)[C@H](O)[C@@](C)(CO)[C@@H]5CC[C@]43C)[C@H]12` [Asiatic acid]: the figures for the neurite formation score with Neuro-2a [1] and with Neuro-2a [2] were 4.21 and 5.08, respectively.
On the same counts, the results for `CCN1CCN(Cc2ccc(Nc3ncc(F)c(-c4cc(F)c5nc(C)n(C(C)C)c5c4)n3)nc2)CC1` are 4.57 and 3.04.
On the same counts, the results for `Cc1cc(C)nc(NS(=O)(=O)c2ccc(NC(=S)NC(=O)COc3ccc(Br)cc3Cl)cc2)n1` are 3.9 and 3.88.
Taken in the same sequence, the figures for `Cc1cc(Nc2cc(N3CCN(C)CC3)nc(/C=C/c3ccccc3)n2)n[nH]1` [ENMD-2076 L-(+)-Tartaric acid] were 3.8 and 4.76.
`N[C@@H]1CCCN(c2c(/C=C3\SC(=O)NC3=O)cccc2-c2ccccc2)C1`: the neurite formation score in the assay on Neuro-2a [1] was 5.36; in the assay on Neuro-2a [2] it was 5.25.
Taken in the same sequence, the figures for `COc1cc(C(=O)N2CCC(N3CCN(C)CC3)CC2)ccc1Nc1ncc2c(n1)N(C)c1ccccc1C(=O)N2C` were 4.36 and 4.92.
Taken in the same sequence, the figures for `O=C(O)[C@]1(Cc2cccc(Nc3nccs3)n2)CC[C@@H](Oc2cccc(Cl)c2F)CC1` were 3.69 and 3.92.
For `O=C(CCCCCCC(=O)Nc1ccc(I)cc1)NO` [4-iodo-SAHA], the neurite formation score with Neuro-2a [1] stood at 5.21; in the assay with Neuro-2a [2] it was 4.42.
On the same counts, the results for `O=C(NOC[C@H](O)CO)c1ccc(F)c(F)c1Nc1ccc(I)cc1F` are 4.91 and 4.71.
On the same counts, the results for `COc1ccc(S(=O)(=O)N(C(C)=O)c2ccccc2/C=C/c2cc[n+]([O-])cc2)cc1` are 0.569 and 3.54.
On the same counts, the results for `CC(C)NC[C@@H](C(=O)N1CCN(c2ncnc3c2[C@H](C)C[C@H]3O)CC1)c1ccc(Cl)cc1` are 4.24 and 5.04.
Consider `CO[C@H]1C[C@@H]2CC[C@@H](C)[C@@](O)(O2)C(=O)C(=O)N2CCCC[C@H]2C(=O)O[C@H]([C@H](C)C[C@@H]2CC[C@@H](OP(C)(C)=O)[C@H](OC)C2)CC(=O)[C@H](C)/C=C(\C)[C@@H](O)[C@@H](OC)C(=O)[C@H](C)C[C@H](C)/C=C/C=C/C=C/1C` [Ridaforolimus (Deforolimus, MK-8669)], for which the neurite formation score in the assay on Neuro-2a [1] came to 4.21; with Neuro-2a [2], 1.42.
`CN1CCN(c2ccc(Nc3cc(-c4cccc(-n5ccc6cc(C7CC7)cc(F)c6c5=O)c4CO)cn(C)c3=O)nc2)CC1`: the neurite formation score was found to be 5.63 in the assay on Neuro-2a [1] and 4.58 with Neuro-2a [2].
On the same counts, the results for `O=C(O)CCC(=O)Nc1ccc(Br)cn1` [Bikinin] are 4.54 and 1.42.
On the same counts, the results for `Cc1c(CN2CCN(C(=O)[C@H](C)O)CC2)sc2c(N3CCOCC3)nc(-c3cnc(N)nc3)nc12` are 4.21 and 4.42.
On the same counts, the results for `CC(C)Oc1ccc(-c2cnc3c(-c4ccnc5ccccc45)cnn3c2)cc1` are 4.88 and 4.08.
For the compound `Cn1cc(-c2ccc3nnc(C(F)(F)c4ccc5ncccc5c4)n3n2)cn1`, the neurite formation score in the assay with Neuro-2a [1] turned out to be 4.02; in the assay with Neuro-2a [2] it was 4.25.
Taken in the same sequence, the figures for `Cn1sc(=O)n(Cc2ccccc2)c1=O` were 2.96 and 4.25.
Turning to `COc1nccc(-c2c(-c3ccc(F)cc3)ncn2C2CCC(O)CC2)n1` (stereo unspecified), the results for the neurite formation score in the assay with Neuro-2a [1] and in the assay with Neuro-2a [2] were 5.36 and 5.25, respectively.
On the same counts, the results for `Clc1ccc(C2(c3ccc(-c4cn[nH]c4)cc3)CCNCC2)cc1` are 5.24 and 4.54.
Taken in the same sequence, the figures for `Cc1nc2c(-c3cnc(N)nc3)nc(N3CCOCC3)nc2n1C(C)C` were 4.02 and 4.25.
On to `COc1cc(Nc2c(C#N)cnc3cc(OCCCN4CCN(C)CC4)c(OC)cc23)c(Cl)cc1Cl` [Bosutinib (SKI-606)], for which the neurite formation score in the assay with Neuro-2a [1] turned out to be 4.57; in the assay with Neuro-2a [2], 2.71.
Taken in the same sequence, the figures for `CC(C)Nc1cc(-c2c[nH]c(C(=O)N[C@H](CO)c3cccc(Cl)c3)c2)c(Cl)cn1` were 3.47 and 4.76.
For the compound `CCCCCCCCCCCCCCCCCCOP(=O)([O-])OC1CC[N+](C)(C)CC1` [Perifosine], the neurite formation score in the assay with Neuro-2a [1] amounted to 4.57; in the assay on Neuro-2a [2], 4.88.
On the same counts, the results for `Nc1nc(N)c2nc(-c3cccc(O)c3)c(-c3cccc(O)c3)nc2n1` are 4.24 and 3.38.
`C=CC(=O)Nc1ccc(CN2C(=O)N(c3cc(OC)cc(OC)c3)Cc3cnc(Nc4ccc(N5CCN(C)CC5)cc4)nc32)cc1`: the neurite formation score in the assay with Neuro-2a [1] amounted to 4.63; in the assay with Neuro-2a [2] it was 4.25.
On the same counts, the results for `Cc1cn(-c2cc(NC(=O)c3ccc(C)c(Nc4nccc(-c5cccnc5)n4)c3)cc(C(F)(F)F)c2)cn1` [Nilotinib(AMN-107)] are 4.57 and 5.21.
Taken in the same sequence, the figures for `CNC(=O)c1cc(Oc2ccc3nc(N[C@@H]4CCCC[C@H]4O)sc3c2)ccn1` were 3.21 and 4.75.
On the same counts, the results for `Cc1[nH]c(/C=C2\C(=O)Nc3ccc(S(=O)(=O)Cc4c(Cl)cccc4Cl)cc32)c(C)c1C(=O)N1CCC[C@@H]1CN1CCCC1` are 3.91 and 5.04.
As for `COc1cc(Nc2ncc(F)c(Nc3ccc4c(n3)N(COP(=O)(O)O)C(=O)C(C)(C)O4)n2)cc(OC)c1OC` [Fostamatinib (R788)], the neurite formation score with Neuro-2a [1] stood at 4.8; in the assay with Neuro-2a [2], 3.76.
On the same counts, the results for `COc1ccccc1-c1cc(Nc2cccc(CS(N)(=O)=O)c2)ncn1` are 4.54 and 4.42.
Taken in the same sequence, the figures for `Cc1ccc(Nc2nccc(N(C)c3ccc4c(C)n(C)nc4c3)n2)cc1S(N)(=O)=O` [Pazopanib Hydrochloride] were 3.57 and 4.88.
Taken in the same sequence, the figures for `O=C1NC(=O)[C@@H](c2cn3c4c(cccc24)CCC3)[C@@H]1c1c[nH]c2ccccc12` [Tivantinib (ARQ 197)] were 0.236 and 0.876.
In the case of `Cn1cnc(-c2cc3nccc(Oc4ccc(NC(=S)NC(=O)Cc5ccccc5)cc4F)c3s2)c1`, the values for the neurite formation score in the assay with Neuro-2a [1] and in the assay on Neuro-2a [2] were 3.69 and 4.92, respectively.
On the same counts, the results for `CC1(C)CNc2cc(NC(=O)c3cccnc3NCc3ccncc3)ccc21` [Motesanib Diphosphate (AMG-706)] are 4.36 and 4.92.
On the same counts, the results for `N#CC[C@H](C1CCCC1)n1cc(-c2ncnc3[nH]ccc23)cn1` [Ruxolitinib phosphate] are 5.02 and 4.92.
On the same counts, the results for `N=C(N)NC(=N)NCCc1ccccc1` [Phenformin HCl] are 4.8 and 4.76.
Consider `CCCCCCCCCCCC(=O)OCC(CO)OC(=O)CCCCCCCCCCC` (stereo unspecified) [1,2-Dilauroyl-sn-glycerol], for which the values for the neurite formation score in the assay with Neuro-2a [1] and in the assay with Neuro-2a [2] were 4.54 and 5.08, respectively.
On the same counts, the results for `Cn1cc(/C=C2\C(=O)Nc3cccnc32)c2ccccc21` are 4.54 and 4.08.
Taken in the same sequence, the figures for `Cc1[nH]c2ccccc2c1C1=C(NCCc2ccc(F)cc2)C(=O)N(C)C1=O` were 4.54 and 2.42.
Taken in the same sequence, the figures for `CCS(=O)(=O)N1CCN(c2ccc(Nc3ncc(C(N)=O)c(NC4CC4)n3)cc2)CC1` were 4.54 and 5.08.
